Common to all, as to assay: NCI-60 one-dose screen, 48 h (100 = growth as untreated, 0 = no growth, -100 = all killed)
The test system of one assay is T-47D breast. Conditions: 10 µM unless noted.
A further assay has as its system BT-549 breast. Conditions: 10 µM unless noted.
Another assay has as its system MDA-MB-435 melanoma. Conditions: 10 µM unless noted.
For another assay, the system named is SW-620 colon. Conditions: 10 µM unless noted.
In another assay the test system is MCF7 breast. Conditions: 10 µM unless noted.
The subject of another assay is HCT-116 colon. Conditions: 10 µM unless noted.
The subject of a further assay is HCC-2998 colon. Conditions: 10 µM.
The subject of a further assay is KM12 colon. Conditions: 10 µM unless noted.

Compounds without any hit were thinned out: in the full panel of roughly 83,000, 20% have a hit.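 Values shown are percent growth following 48 h exposure of cells in 96-well plates to a single concentration of compound; below 10 was considered active.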 A number with no mark means an inactive call. Calls of active or inactive are those of the source.

Take `CC(C)n1c(NCCc2ccc(O)c(O)c2)nc2c1c(=O)n(C)c(=O)n2C`: the growth was 93.7% with T-47D breast; 84.5% with BT-549 breast; 98.5% with MDA-MB-435 melanoma; 102% in the assay on SW-620 colon; 95.4% in the assay with MCF7 breast; 97% with HCT-116 colon. Also, the growth in the assay with HCC-2998 colon was 86.9%; in the assay on KM12 colon it was 91%.

For the molecule `CNc1ncc2cc(-c3cc(NC(=O)NCCC(C)(C)C)c(F)cc3C)c(C)nc2n1`, the growth in the assay on T-47D breast is -2% (active); in the assay with BT-549 breast it was 30.5%; in the assay on MDA-MB-435 melanoma it was 9.76% (active); with SW-620 colon, 17.5%; with MCF7 breast, 45.7%; with HCT-116 colon, 4.36% (active). Besides, the growth in the assay with KM12 colon is 18.2%.

For `NC1(C(=O)N[C@@H](CCO)c2ccc(Cl)cc2)CCN(c2ncnc3[nH]ccc23)CC1`, the growth in the assay with T-47D breast was 11.7%; in the assay with BT-549 breast, -9.59% (active); with MDA-MB-435 melanoma, 26.3%; with SW-620 colon, 62.7%; with MCF7 breast, 27.4%; with HCT-116 colon, 45.7%. Moreover, the growth in the assay on HCC-2998 colon was 46.8%; in the assay with KM12 colon it was 5.76% (active).

`C[C@@H](Oc1cc(C(=O)Nc2ccc(C(=O)N3CCN(C)CC3)cc2)nnc1N)c1c(Cl)ccc(F)c1Cl`: the growth in the assay on T-47D breast was 59.4%; with BT-549 breast, 71.7%; with MDA-MB-435 melanoma, 68.8%; in the assay on SW-620 colon, 98.1%; in the assay with MCF7 breast, 47.1%; in the assay with HCT-116 colon it was 49.4%. For the same molecule, in the assay with KM12 colon, the growth is 23%.

Take `CNC(=O)c1nn(C)c2c1C(C)(C)Cc1cnc(Nc3ccc(N4CCN(C)CC4)cc3)nc1-2`: the growth is -5.71% (active) in the assay with T-47D breast; 5.23% (active) with BT-549 breast; 21.1% in the assay with MDA-MB-435 melanoma; 11.5% in the assay with SW-620 colon; 10.4% in the assay with MCF7 breast; 0.153% (active) with HCT-116 colon. Also, the figures for the growth with HCC-2998 colon and in the assay with KM12 colon were 10.4% and 0.555% (active), respectively.

As to `COc1ccc(C2OC(c3cc(-c4cc5ccccc5o4)nn3-c3ccccc3)=NN2C(C)=O)cc1` (stereo not given), the growth with T-47D breast is 86.5%; in the assay with BT-549 breast, 97.2%; with MDA-MB-435 melanoma, 108%; with SW-620 colon, 107%; in the assay on MCF7 breast, 100%; with HCT-116 colon it was 88.6%. In addition, the growth with KM12 colon was 107%.

Consider `CNC(=O)c1cc(Oc2ccc(NC(=O)Nc3cc(C(C)(C)C)nn3-c3ccc4ncccc4c3)c(F)c2)ccn1`, for which the growth in the assay on T-47D breast was -17.7% (active); with BT-549 breast, -38.2% (active); in the assay on MDA-MB-435 melanoma it was -88% (active); in the assay on SW-620 colon it was -0.427% (active); with MCF7 breast, -6.46% (active); in the assay on HCT-116 colon, -51.8% (active). The growth is -31.5% (active) in the assay with HCC-2998 colon and -23.8% (active) in the assay with KM12 colon.

For the molecule `COc1c(C(NC(=O)c2ccccc2)c2sccc2C)cc(Cl)c2cccnc12` (stereo not given), the growth with T-47D breast is 90.8%; in the assay with BT-549 breast, 97.1%; in the assay with MDA-MB-435 melanoma it was 108%; in the assay with SW-620 colon it was 100%; in the assay with MCF7 breast, 100%; in the assay with HCT-116 colon, 84.1%. Besides, the growth in the assay on HCC-2998 colon was 112%; with KM12 colon it was 104%.

On to `CCN1CCN(c2cc(C)nc(N(CCCNc3ccnc4cc(Cl)ccc34)Cc3ccc4c(c3)OCO4)n2)CC1`, for which the growth in the assay with T-47D breast is -51.8% (active); with BT-549 breast it was -42.6% (active); in the assay with MDA-MB-435 melanoma it was -73.7% (active); in the assay on SW-620 colon it was -3.47% (active); with MCF7 breast, 4.2% (active); with HCT-116 colon, 2.67% (active). The results for the growth with HCC-2998 colon and with KM12 colon were -42.3% (active) and 29.8%, respectively.

For `O=C(Nc1ccc(-c2ccnc(Nc3ccc(N4CCOCC4)cc3)n2)cc1)[C@@H]1CCCN1`, the growth is 56.1% with T-47D breast; 50.9% in the assay on BT-549 breast; 57.7% in the assay on MDA-MB-435 melanoma; 76.6% in the assay with SW-620 colon; 58% in the assay with MCF7 breast; 34.1% in the assay with HCT-116 colon. Also, the growth with KM12 colon is 35.6%.

For `CCCCCC(=O)OCc1ccc(Cl)c(Cl)c1`, the growth with T-47D breast was 105%; in the assay with BT-549 breast, 109%; in the assay with MDA-MB-435 melanoma, 109%; in the assay with SW-620 colon it was 109%; in the assay with MCF7 breast it was 93.9%; in the assay on HCT-116 colon, 101%. Moreover, the growth was 94.8% in the assay on HCC-2998 colon and 103% in the assay with KM12 colon.

As to `Cc1ccccc1N1C(c2ccccc2)=NNC12C=CC(=O)C=C2Cl` (stereo not given), the growth is 117% in the assay with T-47D breast; 106% in the assay on BT-549 breast; 112% in the assay with MDA-MB-435 melanoma; 119% with SW-620 colon; 98% in the assay with MCF7 breast; 103% in the assay on HCT-116 colon. For the same molecule, the growth is 102% with HCC-2998 colon and 110% with KM12 colon.

Take `Nc1nc(N)c2cc(CNc3ccc(C(=O)NC(CC(=O)O)C(=O)O)cc3)ccc2n1` (stereo not given): the growth in the assay on T-47D breast was 62.3%; in the assay with BT-549 breast, 57.7%; in the assay on MDA-MB-435 melanoma, 37.8%; with SW-620 colon, 25.2%; in the assay with MCF7 breast, 17.3%; with HCT-116 colon, 22.4%. For the same molecule, the growth in the assay on KM12 colon was 33.8%.

For the molecule `O=C(NCCO)Nc1ccc(-c2nc(N3CCOCC3)c3cccn3n2)cc1`, the growth in the assay on T-47D breast is -32.6% (active); in the assay on BT-549 breast, -5.61% (active); with MDA-MB-435 melanoma it was -6.22% (active); with SW-620 colon, 22.3%; in the assay with MCF7 breast it was 7.74% (active); with HCT-116 colon, 20.4%. For the same molecule, the growth is 24% in the assay with HCC-2998 colon and 14.7% in the assay with KM12 colon.

In the case of `CC12O[C@H](C[C@@H](OC(=O)CCC(=O)O)[C@H]1O)n1c3ccccc3c3c4c(c5c6ccccc6n2c5c31)C(=O)NC4=O`, the growth is 35.8% in the assay with T-47D breast; -1.04% (active) in the assay with BT-549 breast; 8.34% (active) in the assay with MDA-MB-435 melanoma; 36.2% in the assay with SW-620 colon; 19.2% in the assay with MCF7 breast; 35.6% in the assay on HCT-116 colon. The growth in the assay with HCC-2998 colon was 41.3%; in the assay on KM12 colon it was 15.4%.

For the origin of these results see PubChem BioAssay (NCI).
